# Records with an inconclusive call do not appear. A number with no mark means an inactive call. Unless noted, calls come from the whole dose curve.
# Assay: qHTS assay to identify small molecule agonists of the hypoxia (HIF-1) signaling pathway - cell viability counter screen (AID 1224844); note: nearly all actives have a fitted effect of over 50% in size
# Conditions: HRE-bla ME-180 viability, CellTiter-Glo luminescence, 17 h; series mostly up to 76.8 µM; activity change, negative = cytotoxicity: at the top concentration
# Procedure, shortened: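 Cells (HRE-bla ME-180, 2,000 per well) sat 5 hrs at 37C, got compound for 17 hrs, were read for CCF4-AM FRET, and were finally lysed with CellTiter-Glo for a 30 min room-temperature luminescence read.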
# % is set by controls: 0 for no effect and ±100 for the full control effect.
row,SMILES,"activity change, negative = cytotoxicity"
1,N#CCCC#N,5.12%
2,Nc1ccccc1Cl,3.19%
3,ClCCOCOCCCl,2.37%
4,CNC(=O)O/N=C(\C)SC,-0.0271%
5,CC1CN1P(=O)(N1CC1C)N1CC1C (stereo unspecified),-0.908%
6,BrCCCCCCBr,7.86%
7,COc1cccc(C(=O)NN(C(=O)c2cc(C)cc(C)c2)C(C)(C)C)c1C,-6.97%
8,CNC(=O)Oc1ccccc1C1OCCO1,-7.41%
9,O=C1CN=C(c2ccccc2)c2cc([N+](=O)[O-])ccc2N1,-3.33% [at 35.3 µM]
10,O=C(NCO)NCO,8.78%
11,CC1CCC(=O)O1 (stereo unspecified),10.4%
12,CCCCCCBr,-19.7%
13,O=c1oc2ccccc2c(O)c1C1CCCc2ccccc21 (stereo unspecified),-21.2%
14,CCCCCCI,-15.5%
15,OCCBr,0.333%
16,CCCCP(CCCC)CCCC,-2.81%
17,CCNc1nc(NC(C)C)nc(OC)n1,1.98%
18,CNC(=O)Oc1ccc(N(C)C)c(C)c1,3.04%
19,CC1(C)C(=O)NC(=O)NC1=O,-12.7%

row,SMILES,"activity change, negative = cytotoxicity"
1,Clc1ccccc1N1CCNCC1,2.77% [at 35.3 µM]
2,ClCC(Cl)(Cl)Cl,3.07%
3,c1ccc(N2CCNCC2)cc1,3.61% [at 35.3 µM]
4,NC(=S)C(N)=S,-4.5%
5,C=CC1CC=CCC1 (stereo unspecified),7.92%
6,OCCSCSCCO,3.49%
7,CC1(C)COP(Oc2ccccc2)OC1,9.68%
8,CC(C)CC#N,13.3%
9,CN1CCC(O)(c2ccc(F)cc2)C(C(=O)c2ccc(F)cc2)C1 (stereo unspecified),-5.1% [at 35.3 µM]
10,CC1COC2(c3ccccc3Cl)c3cc(Cl)ccc3NC(=O)CN12 (stereo unspecified),-22.9% [at 35.3 µM]
11,O=C1CN2CCOC2(c2ccccc2Cl)c2cc(Cl)ccc2N1 (stereo unspecified),5.98% [at 35.3 µM]
12,ClC(Br)Br,-2.38%
13,[O]=[Cd],-0.0824%
14,ClC(Cl)C(Cl)Cl,-5.96%
15,C[N+](=O)[O-],6.98%
16,CC(N)=S,-9.93%
17,C#CCN1C(=O)COc2cc(F)c(N3C(=O)C4=C(CCCC4)C3=O)cc21,12.4%
18,[As]#[In],3.56%
19,CC(C)(C)NCC(O)c1cc(Cl)c(N)c(Cl)c1 (stereo unspecified),10.3% [at 35.3 µM]

# Assay: qHTS assay to identify small molecule agonists of H2AX (AID 1224845; active = well fitted activation curve with a large enough effect in the signal ratio in the repeat runs, not every such curve was filed as active; the % refers to the signal ratio)
# Conditions: CHO-K1 phospho-H2AX Ser139 HTRF, 3 h; series mostly up to 154 µM; activation (H2AX phosphorylation): at the top concentration
# Procedure, shortened: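 Wild-type CHO-K1 cells plated overnight, then exposed 3 hr at 37C to compounds at 15 concentrations (0.76% DMSO). Lysed, then HTRF anti-pH2AX(S139)-cryptate/anti-H2AX-d2 detection after 24 hr at room temperature; emissions 665 and 620 nm.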
row,SMILES,activation (H2AX phosphorylation)
1,N#CCCC#N,0.828%
2,Nc1ccccc1Cl,-0.889%
3,ClCCOCOCCCl,1.85%
4,CNC(=O)O/N=C(\C)SC,-1.15%
5,CC1CN1P(=O)(N1CC1C)N1CC1C (stereo unspecified),1.02%
6,BrCCCCCCBr,3.22%
7,COc1cccc(C(=O)NN(C(=O)c2cc(C)cc(C)c2)C(C)(C)C)c1C,1.01%
8,CNC(=O)Oc1ccccc1C1OCCO1,-2.09%
9,O=C1CN=C(c2ccccc2)c2cc([N+](=O)[O-])ccc2N1,-1.73% [at 70.9 µM]
10,O=C(NCO)NCO,-1.13%
11,CC1CCC(=O)O1 (stereo unspecified),0.285%
12,CCCCCCBr,-0.0163%
13,O=c1oc2ccccc2c(O)c1C1CCCc2ccccc21 (stereo unspecified),0.833%
14,CCCCCCI,2.25%
15,OCCBr,-0.0502%
16,CCCCP(CCCC)CCCC,-1.02%
17,CCNc1nc(NC(C)C)nc(OC)n1,-0.0364%
18,CNC(=O)Oc1ccc(N(C)C)c(C)c1,0.201%
19,CC1(C)C(=O)NC(=O)NC1=O,0.474%

row,SMILES,activation (H2AX phosphorylation)
1,Clc1ccccc1N1CCNCC1,-1.03% [at 70.9 µM]
2,ClCC(Cl)(Cl)Cl,1.82%
3,c1ccc(N2CCNCC2)cc1,1.69% [at 70.9 µM]
4,NC(=S)C(N)=S,0.474%
5,C=CC1CC=CCC1 (stereo unspecified),-1.62%
6,OCCSCSCCO,0.131%
7,CC1(C)COP(Oc2ccccc2)OC1,4.45%
8,CC(C)CC#N,4.36%
9,CN1CCC(O)(c2ccc(F)cc2)C(C(=O)c2ccc(F)cc2)C1 (stereo unspecified),0.537% [at 70.9 µM]
10,CC1COC2(c3ccccc3Cl)c3cc(Cl)ccc3NC(=O)CN12 (stereo unspecified),-3.23% [at 70.9 µM]
11,O=C1CN2CCOC2(c2ccccc2Cl)c2cc(Cl)ccc2N1 (stereo unspecified),-3.14% [at 70.9 µM]
12,ClC(Br)Br,0.48%
13,[O]=[Cd],0.536%
14,ClC(Cl)C(Cl)Cl,0.696%
15,C[N+](=O)[O-],-2.34%
16,CC(N)=S,-1.97%
17,C#CCN1C(=O)COc2cc(F)c(N3C(=O)C4=C(CCCC4)C3=O)cc21,-0.192%
18,[As]#[In],-0.206%
19,CC(C)(C)NCC(O)c1cc(Cl)c(N)c(Cl)c1 (stereo unspecified),-2.84% [at 70.9 µM]

# Source: PubChem BioAssay (Tox21)
